This passage reports outcome and AC50 results from PubChem BioAssay (EPA / NIEHS).

In experiment [1] the target is Voltage-gated inwardly rectifying potassium channel KCNH2 (Homo sapiens) (UniProt Q12809). Briefly: NVS_IC_hKhERGCh: NovaScreen (NVS) Ion Channel Assay for human Potassium Channel ERG (KhERGCh) (AID 2283333). An outline of the steps: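 Membranes from CHO cells expressing human ERG; displacement of radioligand measured by filtration and scintillation after 0.75 h. Single-concentration duplicate screen at 25 uM, then concentration-response for actives; DMSO baseline.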

The target of experiment [2] is chimpanzee Androgen Receptor (AR), AR (gene 747460) (UniProt O97775). Briefly: NVS_NR_cAR: NovaScreen (NVS) Nuclear Receptor Binding Assay for chimpanzee Androgen Receptor (AR) (AID 2283346). In a few lines: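 Cell-free radioligand displacement using receptor protein extracted from Sf9/Sf21 cells; bound radioligand measured by scintillation counting 72 hours after chemical dosing. Loss of signal versus DMSO baseline indicates binding; primary screen single-concentration in duplicate at 25 uM, actives followed in concentration series.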

The target in experiment [3] is bovine Gamma-Aminobutyric Acid Type A Receptor Agonist (GABAR Agonist), GABRA1 (gene 780973) (UniProt P08219). Kind of experiment: NVS_LGIC_bGABAR_Agonist: NovaScreen (NVS) Ligand-Gated Ion Channel Assay for bovine Gamma-Aminobutyric Acid Type A Receptor Agonist (GABAR Agonist) (AID 2283338). In a few lines: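 Radioligand binding to bovine cerebellar membranes in agonist format, read by filter-based scintillation counting after 1 h. Primary screen in duplicate at 25 uM, with actives followed in concentration series. Gain of signal versus DMSO.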

The target in experiment [4] is rat Glycine Receptor, Strychnine-sensitive (GlyRStrySens), Glra1 (gene 25674) (UniProt P07727). Briefly: NVS_LGIC_rGlyRStrySens: NovaScreen (NVS) Ligand-Gated Ion Channel Assay for rat Glycine Receptor, Strychnine-sensitive (GlyRStrySens) (AID 2283341). An outline of the steps: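 Radioligand displacement on rat spinal cord membranes, 1 hr, filter scintillation read-out. Single-concentration duplicate screen at 25 uM; chemicals meeting threshold (e.g., 30% inhibition) rerun in concentration-response up to 50 uM. Loss of binding fitted versus DMSO.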

Experiment [5] deals with guinea pig Histamine Receptor (H2), gene 100729734. Briefly: NVS_GPCR_gH2: NovaScreen (NVS) G Protein-Coupled Receptor Assay for guinea pig Histamine Receptor (H2) (AID 2283342). An outline of the steps: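 Guinea pig striatal membrane preparation with specific radioligand; bound counts measured by filtration and scintillation 1 h post-dosing, DMSO as baseline. Chemicals passing a 25 uM duplicate screen were titrated to a 50 uM maximum.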

The target of experiment [6] is Estrogen receptor (Homo sapiens) (UniProt P03372). Briefly: NVS_NR_hER: NovaScreen (NVS) Nuclear Receptor Binding Assay for human Estrogen Receptor (ER) (AID 2283348). An outline of the steps: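 Radiodetection of ligand displacement in a lysate-based, cell-free format using MCF7 extracts, read at 18 hours. Duplicate 25 uM primary testing, then concentration series for actives.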

The target is the same in experiment [7]. Briefly: OT_ER_ERaERa_1440: Odyssey Thera (OT) 24-hour HEK293T Protein-Complementation Assay for Estrogen Receptor-alpha/-alpha Homodimer (AID 2283349).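 Note: hits raise fluorescence above DMSO for agonists and antagonists alike.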 An outline of the steps: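 Stably transfected HEK293T; ERα LBD homodimer PCA. 24 h dosing, fluorescence intensity read, gain-of-signal vs DMSO.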
For experiment [8] the target is unchanged. Briefly: OT_ER_ERaERa_0480: Odyssey Thera (OT) 8-hour HEK293T Protein-Complementation Assay for Estrogen Receptor-alpha/-alpha Homodimer (AID 2283351).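 Note: rise in fluorescence from reassembled reporter fragments on ERα LBD homodimer in nucleus or whole cell.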 An outline of the steps: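 Cells were treated for 8 hours, then imaged on a laser scanning plate cytometer. Complementation of reporter fragments fused to the human ERα ligand-binding domain (residues 310-547) in HEK293T gave fluorescence, and gain of signal over vehicle was fitted.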

Experiment [9] addresses T1, Estrogen receptor (Homo sapiens) + Estrogen receptor beta (Homo sapiens) (UniProt P03372+Q92731). Kind of experiment: OT_ER_ERaERb_0480: Odyssey Thera (OT) 8-hour HEK293T Protein-Complementation Assay for Estrogen Receptor-alpha/-beta Heterodimer (AID 2283352). In a few lines: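 HEK293T protein-fragment complementation assay of ER-alpha/ER-beta LBD heterodimerisation, read 8 h after dosing. Mean nuclear/cytoplasmic fluorescence intensity measured by laser scanning cytometry; gain of signal fitted relative to DMSO.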

Experiment [10] addresses Androgen Receptor/SRC-1 Co-activator, AR (gene 367) (UniProt P10275). Kind of experiment: OT_AR_ARSRC1_0960: Odyssey Thera (OT) 16-hour HEK293T Protein-Complementation Assay for Androgen Receptor/SRC-1 Co-activator (AID 2283353).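 Note: actives raise the signal above DMSO so potency reflects increased AR and SRC-1 complex.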 In a few lines: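 Stable HEK293T line carries AR and SRC-1 each linked to a Venus fragment; chemicals are applied for 16 h, cells imaged at two wavelengths, and the 488 nm nucleus/cytoplasm ratio is taken as the signal, rising relative to DMSO.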

For experiment [11], the target named is T1, Estrogen receptor (Homo sapiens) + Estrogen receptor beta (Homo sapiens). Briefly: OT_ER_ERaERb_1440: Odyssey Thera (OT) 24-hour HEK293T Protein-Complementation Assay for Estrogen Receptor-alpha/-beta Homodimer (AID 2283356).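 Note: heteromer of ER alpha and ER beta binding domains; hits raise reporter fluorescence and both agonists and antagonists give an increase.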 In a few lines: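 HEK293T stably expressing a PCA of ER alpha LBD (aa 310-547) and ER beta LBD (aa 263-489). After 24 h compound exposure, mean fluorescence intensity in nucleus (agonists) or nucleus and cytoplasm (antagonists) measured by laser scanning cytometry versus vehicle.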

For another experiment, the system named is NCBI gene 100848466. Briefly: NVS_NR_bPR: NovaScreen (NVS) Nuclear Receptor Binding Assay for bovine Progextron Receptor (PR) (AID 2283343).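 Note: actives lower bound radioligand signal below DMSO meaning displacement of the label.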 An outline of the steps:
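Steps: bovine uterine membranes were dosed with chemical alongside radioligand, incubated 18 hours, then radiodetected by scintillation counting. Initial testing used 25 uM in duplicate; confirmed actives were rerun as concentration series.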

The target in experiment [12] is Bile acid receptor (Homo sapiens) (UniProt Q96RI1). Kind of experiment: NVS_NR_hFXR_Antagonist: NovaScreen (NVS) Nuclear Receptor Binding Assay for human Farnesoid X Receptor Antagonism (FXR) (AID 2283350). In a few lines: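 Antagonist-format time-resolved FRET binding assay with extracted human receptor protein, read 1 hour after compound addition. Compounds first screened at 25 uM in duplicate, then actives tested in concentration series, with loss of signal relative to DMSO.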

For experiment [13], the target named is human Constitutive Androstane Receptor (CAR), NR1I3 (gene 9970) (UniProt Q14994). Kind of experiment: NVS_NR_hCAR_Antagonist: NovaScreen (NVS) Nuclear Receptor Binding Assay for human Constitutive Androstane Receptor Antagonism (CAR) (AID 2283344). In a few lines: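 Single 25 uM duplicate primary screen, with concentration-series follow-up on actives. Cell-free binding format run in antagonist mode, TR-FRET signal taken 1 h post-dose; activity is signal loss relative to DMSO.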

The target of experiment [14] is rat Mineralocorticoid Receptor (MR), Nr3c2 (gene 25672) (UniProt P22199). Briefly: NVS_NR_rMR: NovaScreen (NVS) Nuclear Receptor Binding Assay for rat Mineralocorticoid Receptor (MR) (AID 2283355). In a few lines: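 Single-concentration duplicate screen (25 uM) of radioligand binding in adrenalectomized rat brain supernatant; scintillation detection 24 h after dosing. Positive and negative controls ran on each plate, and confirmed actives went to concentration-response.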

In experiment [15] the target is bovine Estrogen Receptor (ER), ESR1 (gene 407238) (UniProt P49884). Briefly: NVS_NR_bER: NovaScreen (NVS) Nuclear Receptor Binding Assay for bovine Estrogen Receptor (ER) (AID 2283345).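 Note: actives lower the bound radioligand count which means they displace the ER ligand.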 In a few lines:
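Displacement of a radioligand from estrogen receptor in bovine uterine membrane preparations; scintillation signal taken at 18 hours, DMSO as baseline. Single-concentration duplicates (25 uM) preceded concentration-response follow-up of actives.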

SMILES strings stand for the structures. Inconclusive results are not listed. The source holds several records for some structures; these can differ, active in one and inactive in another. Active and inactive are the calls of the source. Rule for the calls: active = hit-call score of the fitted dose curve at least 0.9, where 1 is the maximum; inconclusive = response in the unintended direction; inactive = score below 0.9.

Chain of bovine Estrogen Receptor (ER), ESR1 (gene 407238) (P49884 whole entry, looked up): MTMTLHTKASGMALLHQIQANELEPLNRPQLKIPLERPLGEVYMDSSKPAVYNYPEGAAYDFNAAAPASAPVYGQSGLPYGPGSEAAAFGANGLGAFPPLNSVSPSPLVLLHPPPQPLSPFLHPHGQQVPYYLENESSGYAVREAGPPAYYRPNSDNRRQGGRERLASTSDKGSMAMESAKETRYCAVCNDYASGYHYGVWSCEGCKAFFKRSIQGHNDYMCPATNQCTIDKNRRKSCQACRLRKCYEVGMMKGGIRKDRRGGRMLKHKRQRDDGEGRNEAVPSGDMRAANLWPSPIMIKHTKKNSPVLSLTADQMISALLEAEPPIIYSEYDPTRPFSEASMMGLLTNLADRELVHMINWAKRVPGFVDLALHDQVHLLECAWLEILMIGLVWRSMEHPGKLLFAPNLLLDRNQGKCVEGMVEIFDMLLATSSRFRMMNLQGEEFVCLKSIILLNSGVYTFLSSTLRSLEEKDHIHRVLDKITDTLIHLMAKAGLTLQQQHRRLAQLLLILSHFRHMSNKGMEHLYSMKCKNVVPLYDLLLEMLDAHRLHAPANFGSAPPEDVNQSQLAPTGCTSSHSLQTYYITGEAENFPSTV
Chain of chimpanzee Androgen Receptor (AR), AR (gene 747460) (O97775 whole entry, looked up): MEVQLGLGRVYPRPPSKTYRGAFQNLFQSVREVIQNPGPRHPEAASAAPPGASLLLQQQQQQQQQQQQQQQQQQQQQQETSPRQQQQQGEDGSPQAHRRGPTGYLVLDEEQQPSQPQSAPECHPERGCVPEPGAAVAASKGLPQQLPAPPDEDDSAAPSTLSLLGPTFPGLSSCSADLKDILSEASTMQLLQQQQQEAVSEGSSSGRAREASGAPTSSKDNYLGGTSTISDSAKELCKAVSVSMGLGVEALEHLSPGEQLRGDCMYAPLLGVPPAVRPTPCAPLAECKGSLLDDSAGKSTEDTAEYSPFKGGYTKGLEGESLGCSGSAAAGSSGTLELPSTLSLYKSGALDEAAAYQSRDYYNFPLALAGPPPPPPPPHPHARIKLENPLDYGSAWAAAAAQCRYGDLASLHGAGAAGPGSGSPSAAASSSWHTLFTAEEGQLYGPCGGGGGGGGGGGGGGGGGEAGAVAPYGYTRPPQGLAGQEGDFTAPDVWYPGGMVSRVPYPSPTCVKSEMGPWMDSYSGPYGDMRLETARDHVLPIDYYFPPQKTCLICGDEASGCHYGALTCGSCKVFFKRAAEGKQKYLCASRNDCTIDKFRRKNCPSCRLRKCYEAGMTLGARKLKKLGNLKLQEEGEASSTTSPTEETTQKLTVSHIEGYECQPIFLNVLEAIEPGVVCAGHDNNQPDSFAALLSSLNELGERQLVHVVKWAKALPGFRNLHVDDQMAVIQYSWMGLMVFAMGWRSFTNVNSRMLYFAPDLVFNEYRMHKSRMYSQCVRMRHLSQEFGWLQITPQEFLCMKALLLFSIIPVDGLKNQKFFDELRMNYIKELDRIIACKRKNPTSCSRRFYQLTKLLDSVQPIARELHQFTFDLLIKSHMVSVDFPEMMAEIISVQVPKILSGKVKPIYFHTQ
T1 sequence (P03372 whole entry, looked up, the tested form may be a part): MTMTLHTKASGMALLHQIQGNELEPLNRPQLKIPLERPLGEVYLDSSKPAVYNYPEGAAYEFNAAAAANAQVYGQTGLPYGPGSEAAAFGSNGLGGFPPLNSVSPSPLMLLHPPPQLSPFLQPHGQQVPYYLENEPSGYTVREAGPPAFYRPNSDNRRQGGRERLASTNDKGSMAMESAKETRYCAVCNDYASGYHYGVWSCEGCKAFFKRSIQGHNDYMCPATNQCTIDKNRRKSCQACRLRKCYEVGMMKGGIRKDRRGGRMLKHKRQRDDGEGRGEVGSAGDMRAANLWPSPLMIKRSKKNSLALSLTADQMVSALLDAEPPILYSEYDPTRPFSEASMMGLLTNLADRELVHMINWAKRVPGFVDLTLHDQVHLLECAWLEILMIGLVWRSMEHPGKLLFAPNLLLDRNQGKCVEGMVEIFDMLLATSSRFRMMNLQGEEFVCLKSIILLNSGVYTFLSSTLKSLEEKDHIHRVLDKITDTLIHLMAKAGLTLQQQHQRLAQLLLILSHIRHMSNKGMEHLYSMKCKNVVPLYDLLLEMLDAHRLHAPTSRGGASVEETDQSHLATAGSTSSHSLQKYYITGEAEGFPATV
T1 sequence (Q92731 whole entry, looked up, the tested form may be a part): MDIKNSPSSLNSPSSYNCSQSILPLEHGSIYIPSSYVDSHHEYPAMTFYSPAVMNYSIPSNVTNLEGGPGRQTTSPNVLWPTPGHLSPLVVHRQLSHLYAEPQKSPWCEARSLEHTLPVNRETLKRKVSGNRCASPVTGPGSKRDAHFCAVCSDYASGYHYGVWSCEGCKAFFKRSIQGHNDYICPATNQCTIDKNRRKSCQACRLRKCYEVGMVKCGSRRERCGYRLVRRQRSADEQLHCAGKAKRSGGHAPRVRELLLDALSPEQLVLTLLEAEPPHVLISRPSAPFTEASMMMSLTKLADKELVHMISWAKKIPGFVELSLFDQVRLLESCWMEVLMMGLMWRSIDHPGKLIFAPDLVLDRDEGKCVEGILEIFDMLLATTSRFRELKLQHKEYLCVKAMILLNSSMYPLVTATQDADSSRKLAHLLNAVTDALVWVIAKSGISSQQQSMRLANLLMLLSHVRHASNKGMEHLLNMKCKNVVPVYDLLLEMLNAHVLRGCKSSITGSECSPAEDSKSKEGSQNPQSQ
Chain of Estrogen receptor (Homo sapiens) (P03372 whole entry, looked up): as the sequence (P03372 whole entry, looked up, the tested form may be a part) above
Chain of Androgen Receptor/SRC-1 Co-activator, AR (gene 367) (P10275 whole entry, looked up, the tested form may be a part): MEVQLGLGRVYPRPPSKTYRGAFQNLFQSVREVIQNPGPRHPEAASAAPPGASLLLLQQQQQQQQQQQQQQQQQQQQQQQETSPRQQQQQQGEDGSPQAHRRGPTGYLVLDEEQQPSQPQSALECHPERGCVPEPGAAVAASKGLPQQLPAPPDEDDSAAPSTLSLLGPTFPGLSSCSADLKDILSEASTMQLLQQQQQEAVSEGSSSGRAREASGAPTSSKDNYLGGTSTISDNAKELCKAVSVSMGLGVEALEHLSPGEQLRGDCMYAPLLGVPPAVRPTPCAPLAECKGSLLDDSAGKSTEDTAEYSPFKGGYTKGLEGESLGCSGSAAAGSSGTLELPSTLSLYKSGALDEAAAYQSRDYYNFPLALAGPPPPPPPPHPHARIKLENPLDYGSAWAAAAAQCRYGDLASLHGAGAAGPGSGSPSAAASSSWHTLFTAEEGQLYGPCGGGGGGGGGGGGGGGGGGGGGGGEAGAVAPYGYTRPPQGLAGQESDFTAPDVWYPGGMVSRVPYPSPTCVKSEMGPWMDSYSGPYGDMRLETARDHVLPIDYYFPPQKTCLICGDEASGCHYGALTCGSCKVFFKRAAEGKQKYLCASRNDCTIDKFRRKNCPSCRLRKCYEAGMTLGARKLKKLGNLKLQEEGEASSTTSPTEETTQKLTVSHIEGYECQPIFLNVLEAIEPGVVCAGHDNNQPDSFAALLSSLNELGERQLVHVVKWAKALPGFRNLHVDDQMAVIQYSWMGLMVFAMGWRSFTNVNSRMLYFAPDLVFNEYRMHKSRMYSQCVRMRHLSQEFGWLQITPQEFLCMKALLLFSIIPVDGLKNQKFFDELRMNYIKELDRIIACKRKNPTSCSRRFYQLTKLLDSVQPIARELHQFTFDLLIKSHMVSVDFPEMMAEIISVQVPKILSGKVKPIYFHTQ
Chain of Bile acid receptor (Homo sapiens) (Q96RI1 whole entry, looked up): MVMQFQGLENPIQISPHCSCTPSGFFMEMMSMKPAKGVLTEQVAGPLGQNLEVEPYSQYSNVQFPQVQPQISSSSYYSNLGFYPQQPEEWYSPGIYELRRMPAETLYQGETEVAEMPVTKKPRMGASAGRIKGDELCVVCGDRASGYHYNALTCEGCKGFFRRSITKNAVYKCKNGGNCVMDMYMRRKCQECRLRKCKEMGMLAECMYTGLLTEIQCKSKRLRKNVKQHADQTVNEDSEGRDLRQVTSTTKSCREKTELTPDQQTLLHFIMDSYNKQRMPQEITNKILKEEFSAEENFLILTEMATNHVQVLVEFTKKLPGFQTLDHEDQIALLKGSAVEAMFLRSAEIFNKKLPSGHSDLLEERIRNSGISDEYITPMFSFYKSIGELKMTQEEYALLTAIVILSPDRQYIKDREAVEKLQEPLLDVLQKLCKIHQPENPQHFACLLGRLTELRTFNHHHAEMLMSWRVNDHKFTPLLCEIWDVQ
Chain of human Constitutive Androstane Receptor (CAR), NR1I3 (gene 9970) (Q14994 whole entry, looked up): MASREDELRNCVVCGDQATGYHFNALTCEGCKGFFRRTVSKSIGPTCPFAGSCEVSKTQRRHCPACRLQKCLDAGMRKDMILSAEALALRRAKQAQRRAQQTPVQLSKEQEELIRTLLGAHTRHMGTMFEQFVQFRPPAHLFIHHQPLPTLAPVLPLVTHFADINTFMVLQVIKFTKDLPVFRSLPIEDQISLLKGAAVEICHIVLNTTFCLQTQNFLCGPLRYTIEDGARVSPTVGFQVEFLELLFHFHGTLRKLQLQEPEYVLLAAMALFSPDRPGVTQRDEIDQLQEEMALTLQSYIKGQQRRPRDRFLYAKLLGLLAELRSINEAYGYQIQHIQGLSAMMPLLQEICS
Chain of rat Glycine Receptor, Strychnine-sensitive (GlyRStrySens), Glra1 (gene 25674) (P07727 whole entry, looked up): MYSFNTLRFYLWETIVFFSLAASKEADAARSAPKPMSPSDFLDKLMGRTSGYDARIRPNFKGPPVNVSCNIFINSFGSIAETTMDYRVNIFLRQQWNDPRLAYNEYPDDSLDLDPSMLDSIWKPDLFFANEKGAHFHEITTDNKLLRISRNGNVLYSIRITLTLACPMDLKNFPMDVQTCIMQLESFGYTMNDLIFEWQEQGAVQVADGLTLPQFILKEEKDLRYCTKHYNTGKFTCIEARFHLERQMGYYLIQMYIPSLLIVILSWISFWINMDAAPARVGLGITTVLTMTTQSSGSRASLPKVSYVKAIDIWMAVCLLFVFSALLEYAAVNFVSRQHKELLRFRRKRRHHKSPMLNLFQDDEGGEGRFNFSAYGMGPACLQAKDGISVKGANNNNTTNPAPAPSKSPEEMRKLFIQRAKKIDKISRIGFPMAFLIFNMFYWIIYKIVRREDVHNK

As for `COC(=O)[C@H]1[C@H]2C[C@@H]3c4[nH]c5cc(OC)ccc5c4CCN3C[C@H]2C[C@@H](OC(=O)c2cc(OC)c(OC)c(OC)c2)[C@@H]1OC`, the call in [1] was inactive. Also, the AC50 in [2] is 19.2 µM (active).
As for `CSc1ccc(Oc2ccc(S(N)(=O)=O)cc2CN(C)C)cc1C`, the compound was called inactive in experiment [1], in experiment [4], in experiment [6], in experiment [7], in [8] and in experiment [9]. The result in experiment [11] was inactive. The AC50 in [3] is 38.8 µM (active); in [5] it was 11.7 µM (active); in experiment [10] it was 80.7 µM (active).
Turning to `CCCCC(CC)COP(=O)(OCC(CC)CCCC)OCC(CC)CCCC` (centres undefined), the AC50 in experiment [2] was 18.1 µM (active).
Turning to `O=C1c2c(O)cccc2Cc2cccc(O)c21`, the half-maximal activity concentration (AC50) with NCBI gene 100848466 is 42.7 µM (active).
On to `CCCCCCCCCCCCCCCCO`, for which the compound was called inactive in experiment [7], in experiment [8] and in [11].
As to `CC(C)OC(=O)C(C)(C)Oc1ccc(C(=O)c2ccc(Cl)cc2)cc1`, the compound was classed as inactive in experiment [6], in experiment [7], in [12], in [8], in experiment [9] and in experiment [11]. The AC50 in experiment [10] is 34.4 µM (active).
As to `CC(C)c1cccc(C(C)C)c1`, the outcome in experiment [7] and in experiment [8] was inactive.
For `CCCCCCCCCCCCCCOS(=O)(=O)O`, the half-maximal activity concentration (AC50) with NCBI gene 100848466 is 25 µM (active). Also, the call in experiment [7], in experiment [8] and in [11] was inactive.
For the compound `O=C(NS(=O)(=O)/C=C/c1cccs1)c1ccc(F)cc1Br`, the result in [7], in experiment [8], in experiment [10] and in experiment [11] was inactive.
For `O=C1NC(=O)C(c2ccccc2)(c2ccccc2)N1`, the compound was called inactive in experiment [13].
Take `NCCOCCOCCN`: the outcome in experiment [10] was inactive.
Regarding `CN(C)CCCN(C)CCCN(C)C`, the compound was classed as inactive in experiment [7], in experiment [8] and in experiment [11].
As to `O=C(O)CC(O)(CC(=O)O)C(=O)O`, the compound was called inactive in [7], in experiment [8], in experiment [9], in experiment [14] and in [11].
With `C=CCCCCCCCCCCCC`, in experiment [10], the result was inactive.
Turning to `Oc1ccc(O)cc1`, the call in experiment [7], in experiment [8], in [9] and in experiment [11] was inactive.
`CN(C)C(=O)NC1(c2ccccc2)CCN(CC[C@@]2(c3ccc(F)c(F)c3)CN(C(=O)c3ccccc3)CCO2)CC1`: in [5], the AC50 is 0.276 µM (active). For the same compound, in experiment [12], the call was inactive.
As for `CC1(C)C(=O)NC(=O)N1CO`, the result in experiment [7], in [8], in experiment [9] and in [11] was inactive.
For the compound `CCCCC(CC)COC(=O)CCCCCCCC(=O)OCC(CC)CCCC` (centres undefined), the call in experiment [15] was inactive.
`CC(=O)[C@@]1(O)CC[C@H]2[C@@H]3CCC4=CC(=O)CC[C@]4(C)[C@H]3CC[C@@]21C`: the AC50 in the experiment with NCBI gene 100848466 is 0.467 µM (active); in [15] it was 15.4 µM (active); in experiment [2], 0.49 µM (active). The compound was called inactive in experiment [15] and in experiment [2].
With `CC(=O)CC(c1ccccc1)c1c(O)c2ccccc2oc1=O` (centres undefined), the result in experiment [2] was inactive.
In the case of `CC1=C(C)S(=O)(=O)CCS1(=O)=O`, the outcome in [7], in [8] and in experiment [10] was inactive.
Take `COc1ccc(C(=O)Nc2nc3ccccc3c(NCc3ccccc3)c2C#N)cc1`: the call in experiment [7], in experiment [8], in [9] and in experiment [11] was inactive.
Turning to `O=C1CCCCC1`, the result in [7], in experiment [8], in experiment [9], in experiment [10] and in experiment [11] was inactive.
For `O=[Si]=O`, the outcome in [15], in [7], in experiment [8], in [9] and in experiment [11] was inactive.
With `C#CC(O)C(CC)CCCC` (centres undefined), the AC50 in experiment [10] was 72.6 µM (active).
As to `Cc1ccc(C(C)(C)C)c(O)c1`, the outcome in experiment [6], in experiment [7], in experiment [8] and in experiment [9] was inactive. Moreover, the concentration at half-maximal activity (AC50) in experiment [11] was 33.9 µM (active).
Regarding `Nc1nc(=S)c2[nH]cnc2[nH]1`, the compound was classed as inactive in [6], in [7], in [8], in experiment [9], in [10] and in [11].
Take `O=Cc1ccccc1C=O`: the compound was classed as inactive in experiment [15], in experiment [6], in experiment [7], in [8] and in experiment [11]. Also, the values for the AC50 in experiment [2] and in experiment [10] were 25 µM (active) and 75.3 µM (active), respectively.
In the case of `CCCCCCCC(=O)OC`, the result in experiment [7], in [8] and in experiment [11] was inactive.
As to `CCOCCOCCO`, in experiment [10], the result was inactive.
`S=c1[nH]c2ccccc2s1`: in experiment [2], the compound was called inactive.
Turning to `OCC(CO)n1cnc(-c2ccc(F)cc2)c1-c1ccnc(Oc2ccccc2)n1`, the result in experiment [7], in experiment [8], in experiment [9] and in [11] was inactive.
For `NC(=Nc1ccccc1)Nc1ccccc1`, the compound was classed as inactive in experiment [7], in experiment [8], in experiment [9] and in experiment [11].
Take `CCc1cc(C2=C(C(=O)O)N(c3ccccc3C(F)(F)F)S(=O)(=O)c3ccccc32)cc2c1OCO2`: the AC50 in [2] was 25 µM (active).
Take `O=C(O)CN(CC(=O)O)CC(=O)O`: the AC50 in experiment [7] was 10.9 µM (active). The compound was called inactive in [8].
